Test results taken from the supplement of paper PMC12645437, “Orthogonal IMiD-Degron Pairs Induce Selective Protein Degradation in Cells” (ACS Chemical Biology, 2025).
Over roughly 8,300 sequences, “log2 fold change of degron read counts, EGFP-low vs EGFP+ sorted cells (limma voom), compound-induced degradation” has its median near -1.1; the highest 2% begin near 3.2. This is one part of a sample in which the highest values are shown more often than they occur.

T1: CRBN, Q96SW2
T1 chain: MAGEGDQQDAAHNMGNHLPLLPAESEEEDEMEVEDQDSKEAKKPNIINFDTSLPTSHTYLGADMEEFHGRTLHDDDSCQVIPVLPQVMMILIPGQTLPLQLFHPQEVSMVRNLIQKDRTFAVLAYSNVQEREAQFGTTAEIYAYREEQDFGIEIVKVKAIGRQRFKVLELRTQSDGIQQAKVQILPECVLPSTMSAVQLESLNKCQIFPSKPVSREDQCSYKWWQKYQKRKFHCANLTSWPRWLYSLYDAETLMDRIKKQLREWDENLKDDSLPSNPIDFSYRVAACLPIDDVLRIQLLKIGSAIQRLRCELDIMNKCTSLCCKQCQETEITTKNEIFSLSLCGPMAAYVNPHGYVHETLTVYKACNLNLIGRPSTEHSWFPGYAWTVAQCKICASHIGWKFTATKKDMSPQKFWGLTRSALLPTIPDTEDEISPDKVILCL


Target: T1, CRBN, Q96SW2
Assay: log2 fold change of degron read counts, EGFP-low vs EGFP+ sorted cells (limma voom), compound-induced degradation; higher = more compound-induced degradation of the degron-EGFP fusion; degrons are variants of IKZF1/3 zinc finger 2; compound dose not given here
Conditions: Jurkat, 18 h
Protocol: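 Pooled library of 8380 IKZF3 ZF2 degron mutants (positions 146-167 varied within the IKZF3 130-189 degron; only the varied core is printed, flanks not printed) fused to EGFP with IRES-mCherry, lentivirally expressed in Jurkat cells. mCherry+ cells were treated with one IMiD compound for 18 h (dose not stated) and FACS-sorted into EGFP-low and EGFP+ populations. Degron sequences were counted by NGS, and log2FC (EGFP-low vs EGFP+) was estimated by limma voom over 3 biological replicates.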

[1] = compound: compound 19 (5-tert-butyl-thalidomide)
[2] = compound: compound 22 (5-morpholino-thalidomide)
[3] = compound: compound 33 (diphenyl IMiD analogue)
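Note: pooled lentiviral library of zinc finger degron-EGFP fusions in mCherry-positive Jurkat cells, FACS-sorted after compound exposure, with degron abundance counted by next-generation sequencing.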

Row | Sequence | log2 fold change of degron read counts [1] | log2 fold change of degron read counts [2] | log2 fold change of degron read counts [3] | log2 fold change of degron read counts (compound: thalidomide)
1 | LYCEICGFGCTQKGNLLRHIKL [46L_47Y_49E_50I_52G_53F_54G_55C_67L_, Q9UKT9] | 2.73 | 2.15 | 1.33 | 0.286
2 | FVCNQCGRWFTQKGNLLRHIKL [46F_47V_49N_50Q_52G_53R_54W_55F_67L_, Q9UKT9] | -2.52 | -2.06 | -2.42 | -1.9
3 | FDCNVCGAKFTQKGNLLRHIKL [46F_47D_49N_50V_52G_53A_54K_55F_67L_, Q9UKT9] | -1.36 | -2.41 | -2.78 | -0.891
4 | LNCPICGFYCTQKGNLLRHIKL [46L_47N_49P_50I_52G_53F_54Y_55C_67L_, Q9UKT9] | 1.76 | 1.72 | 1.52 | 2.04
5 | LECPICGFYCTQKGNLLRHIKL [46L_47E_49P_50I_52G_53F_54Y_55C_67L_, Q9UKT9] | 0.407 | 0.1 | 2.47 | 3.34
6 | LKCPICGFYCTQKGNLLRHIKL [46L_47K_49P_50I_52G_53F_54Y_55C_67L_, Q9UKT9] | -0.431 | -0.605 | -1.14 | 0.828
7 | LLCPICGFYCTQKGNLLRHIKL [46L_47L_49P_50I_52G_53F_54Y_55C_67L_, Q9UKT9] | 0.305 | 0.574 | 1.63 | 1.96
8 | LYCPICGFYCTQKGNLLRHIKL [46L_47Y_49P_50I_52G_53F_54Y_55C_67L_, Q9UKT9] | 3.22 | 3.11 | 2.72 | 1.82
9 | LTCPICGFYCTQKGNLLRHIKL [46L_47T_49P_50I_52G_53F_54Y_55C_67L_, Q9UKT9] | 1.69 | 2.58 | 2.93 | 3.24
10 | FCCEICGHIFTQKGNLLRHIKL [46F_47C_49E_50I_52G_53H_54I_55F_67L_, Q9UKT9] | -2.19 | -2.44 | -1.42 | -1.61
11 | FLCNQCGRTFTQKGNLLRHIKL [46F_47L_49N_50Q_52G_53R_54T_55F_67L_, Q9UKT9] | -2.4 | -2.94 | -3.37 | -2.18
12 | FNCPQCGANFTQKGNLLRHIKL [46F_47N_49P_50Q_52G_53A_54N_55F_67L_, Q9UKT9] | -1.43 | -2.18 | -1.52 | -2.31
13 | FTCEICGAYFTQKGNLLRHIKL [46F_47T_49E_50I_52G_53A_54Y_55F_67L_, Q9UKT9] | 0.598 | 1.53 | 2.02 | 2.85
14 | FICNICGATFTQKGNLLRHIKL [46F_47I_49N_50I_52G_53A_54T_55F_67L_, Q9UKT9] | -1.79 | 0.00658 | 1.15 | 1.1
15 | FVCNICGAQFTQKGNLLRHIKL [46F_47V_49N_50I_52G_53A_54Q_55F_67L_, Q9UKT9] | -0.604 | 1.47 | 2.69 | 1.92
16 | FRCNICGAQFTQKGNLLRHIKL [46F_47R_49N_50I_52G_53A_54Q_55F_67L_, Q9UKT9] | -1.02 | -0.868 | -0.156 | 0.111
17 | FACNICGAQFTQKGNLLRHIKL [46F_47A_49N_50I_52G_53A_54Q_55F_67L_, Q9UKT9] | 2.04 | 1.62 | 0.179 | -0.104
18 | FQCNICGAQFTQKGNLLRHIKL [46F_47Q_49N_50I_52G_53A_54Q_55F_67L_, Q9UKT9] | -0.94 | 1.3 | 1.62 | 3.28
19 | FYCNICGAQFTQKGNLLRHIKL [46F_47Y_49N_50I_52G_53A_54Q_55F_67L_, Q9UKT9] | 2.24 | 3.15 | 1.75 | 0.339

Row | Sequence | log2 fold change of degron read counts [1] | log2 fold change of degron read counts [2] | log2 fold change of degron read counts [3] | log2 fold change of degron read counts (compound: thalidomide)
20 | FWCNICGAQFTQKGNLLRHIKL [46F_47W_49N_50I_52G_53A_54Q_55F_67L_, Q9UKT9] | 2.02 | 3.59 | 1.86 | 0.626
21 | LRCEICGFFCTQKGNLLRHIKL [46L_47R_49E_50I_52G_53F_54F_55C_67L_, Q9UKT9] | -0.285 | -0.446 | 0.954 | 1.12
22 | FSCNQCGHKFTQKGNLLRHIKL [46F_47S_49N_50Q_52G_53H_54K_55F_67L_, Q9UKT9] | -2.24 | -2.55 | -2.41 | -2.6
23 | FACEQCGAYFTQKGNLLRHIKL [46F_47A_49E_50Q_52G_53A_54Y_55F_67L_, Q9UKT9] | -0.764 | -2.44 | -1.5 | -1.62
24 | FCCNQCGHDFTQKGNLLRHIKL [46F_47C_49N_50Q_52G_53H_54D_55F_67L_, Q9UKT9] | -2.95 | -3.42 | -3.04 | -2.8
25 | FDCNQCGRCFTQKGNLLRHIKL [46F_47D_49N_50Q_52G_53R_54C_55F_67L_, Q9UKT9] | -2.4 | -2.73 | -2.2 | -1.93
26 | FYCPQCGAAFTQKGNLLRHIKL [46F_47Y_49P_50Q_52G_53A_54A_55F_67L_, Q9UKT9] | 1.03 | 1.46 | 1.86 | -0.429
27 | FVCPVCGAAFTQKGNLLRHIKL [46F_47V_49P_50V_52G_53A_54A_55F_67L_, Q9UKT9] | 0.708 | 3.2 | 2.37 | 3.08
28 | FHCPVCGAAFTQKGNLLRHIKL [46F_47H_49P_50V_52G_53A_54A_55F_67L_, Q9UKT9] | 2.96 | 2.4 | 2.16 | 0.942
29 | FQCPVCGAAFTQKGNLLRHIKL [46F_47Q_49P_50V_52G_53A_54A_55F_67L_, Q9UKT9] | 2.54 | 3.1 | 2.52 | 3.69
30 | FCCPVCGAAFTQKGNLLRHIKL [46F_47C_49P_50V_52G_53A_54A_55F_67L_, Q9UKT9] | 3.16 | 2.58 | 2.48 | 2.16
31 | FGCPVCGAAFTQKGNLLRHIKL [46F_47G_49P_50V_52G_53A_54A_55F_67L_, Q9UKT9] | 3.32 | 2.34 | 2.97 | 1.29
32 | FVCPQCGAAFTQKGNLLRHIKL [46F_47V_49P_50Q_52G_53A_54A_55F_67L_, Q9UKT9] | -1.44 | 1.34 | 1.04 | 1.46
33 | FICPVCGAAFTQKGNLLRHIKL [46F_47I_49P_50V_52G_53A_54A_55F_67L_, Q9UKT9] | -0.386 | 2.86 | 2.22 | 2.77
34 | FMCPVCGAAFTQKGNLLRHIKL [46F_47M_49P_50V_52G_53A_54A_55F_67L_, Q9UKT9] | 1.72 | 2.21 | 3.08 | 2.11
35 | FWCPVCGAAFTQKGNLLRHIKL [46F_47W_49P_50V_52G_53A_54A_55F_67L_, Q9UKT9] | 3.13 | 3.69 | 2.44 | 1.11
36 | FECPVCGAAFTQKGNLLRHIKL [46F_47E_49P_50V_52G_53A_54A_55F_67L_, Q9UKT9] | 2.1 | -0.445 | 2.32 | 3
37 | FQCPQCGAAFTQKGNLLRHIKL [46F_47Q_49P_50Q_52G_53A_54A_55F_67L_, Q9UKT9] | -0.422 | 1.04 | 0.683 | 3.27
